# The panel holds about 79,000 compounds, 15% with a hit somewhere; the sample as a whole holds those more often. A number with no mark means an inactive call. Calls of active or inactive are those of the source. No stated cut-off is given here; in the data, active means growth inhibition above about 70%; inactive means the rest.
# How the values were obtained:
# [1] = NCI Yeast Anticancer Drug Screen. Data for the rad52 strain (AID 147);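 further: 0% = growth of vehicle-treated control cultures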; details: S. cerevisiae rad52 mutant growth inhibition, active compounds read high
# How it was run: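 The repair-mutant yeast strain was incubated with compounds, then growth was read and inhibition derived relative to vehicle.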
# [2] = NCI Yeast Anticancer Drug Screen. Data for the wt1 strain (AID 149);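 further: 0% = growth of vehicle-treated wt1 cultures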; details: S. cerevisiae wt1 strain (SPY 50644) growth inhibition, active compounds read high
# How it was run: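 Yeast wt1 strain exposed to compounds; growth inhibition measured relative to vehicle-treated controls.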
# [3] = NCI Yeast Anticancer Drug Screen. Data for the rad50EPP+ strain (AID 151);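 further: 0% = growth of vehicle-treated control cultures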; details: S. cerevisiae rad50 mutant strain, active compounds read high
# How it was run: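 Vehicle-normalised growth inhibition; rad50EPP+ yeast strain, altered in DNA damage repair, compound-treated.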
# [4] = NCI Yeast Anticancer Drug Screen. Data for the mgt1 strain (AID 153); details: S. cerevisiae mgt1 mutant growth inhibition, active compounds read high
# How it was run: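 Vehicle-normalized growth inhibition is determined in mgt1 yeast, a strain selected for a defined alteration in DNA repair or cell cycle control.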
# [5] = NCI Yeast Anticancer Drug Screen. Data for the rad50 strain (AID 155);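 further: 0% = growth of vehicle-only cultures of the same strain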; details: S. cerevisiae rad50 strain growth inhibition, active compounds read high
# How it was run: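 Yeast carrying a defined DNA repair defect were exposed to test compounds, and growth was compared with vehicle-treated controls to give percent inhibition.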
# [6] = NCI Yeast Anticancer Drug Screen. Data for the mec2-1 strain (AID 157); details: S. cerevisiae mec2-1 strain, active compounds read high
# How it was run: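 Mutant yeast (mec2-1) grown with compound; growth inhibition relative to vehicle control reported.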
# [7] = NCI Yeast Anticancer Drug Screen. Data for the rad14 strain (AID 159);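 further: 0% = growth of vehicle-treated control cultures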; details: S. cerevisiae rad14 strain growth inhibition, active compounds read high
# How it was run: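 Yeast cells carrying a defined DNA-repair defect were exposed to compounds, and growth inhibition was calculated relative to vehicle-treated control cultures.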
# [8] = NCI Yeast Anticancer Drug Screen. Data for the sgs1 mgt1 strain (AID 161);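 further: 0% = growth of cultures given vehicle only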; details: S. cerevisiae sgs1 mgt1 strain, active compounds read high
# How it was run: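 Percent growth inhibition was derived by comparing compound-exposed mutant yeast with vehicle-exposed cultures. The strain carries alterations in DNA damage repair.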
# [9] = NCI Yeast Anticancer Drug Screen. Data for the CLN2oe strain (AID 163);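 further: 0% = growth of vehicle-only control cultures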; details: S. cerevisiae CLN2oe strain, active compounds read high
# How it was run: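 Compounds are applied to yeast harbouring a defined cell-cycle control change; reduced growth compared with vehicle-treated controls gives the value.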
# [10] = NCI Yeast Anticancer Drug Screen. Data for the cln2 rad14 strain (AID 165);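 further: 0% = growth equal to vehicle treated cultures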; details: S. cerevisiae cln2 rad14 strain, active compounds read high
# How it was run: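 Readout is yeast growth inhibition versus vehicle-treated controls, using a strain with cln2 and rad14 alterations exposed to compound.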
# [11] = NCI Yeast Anticancer Drug Screen. Data for the bub3 strain (AID 167); details: S. cerevisiae bub3 mutant strain, active compounds read high
# How it was run: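 Compounds were applied to a genetically altered yeast strain carrying a cell-cycle control defect. Growth inhibition was scored against vehicle-treated controls.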
# [12] = NCI Yeast Anticancer Drug Screen. Data for the wt2 strain (AID 169);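 further: 0% = growth of vehicle-treated yeast cultures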; details: S. cerevisiae wt2 strain growth inhibition, active compounds read high
# How it was run: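 Against vehicle-treated controls, the growth of yeast exposed to each compound was compared, and the inhibition was recorded.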
# [13] = NCI Yeast Anticancer Drug Screen. Data for the mlh1 strain (AID 171);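 further: 0% = growth of vehicle-treated control cultures of the same strain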; details: S. cerevisiae mlh1 strain growth inhibition, active compounds read high
# How it was run: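 Measured: yeast growth. Reference: vehicle-treated controls. Organism: strain with a defined alteration affecting DNA damage repair or cell cycle control, treated with compound.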
# [14] = NCI Yeast Anticancer Drug Screen. Data for the sgs1 strain (AID 173);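 further: 0% = growth of vehicle-only control cultures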; details: S. cerevisiae sgs1 mutant, active compounds read high
# How it was run: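 Each compound was added to cultures of the altered yeast strain. Growth was recorded, and inhibition was derived by comparison with vehicle controls.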
# [15] = NCI Yeast Anticancer Drug Screen. Data for the mlh1 rad18 strain (AID 175); details: S. cerevisiae mlh1 rad18 strain growth inhibition, active compounds read high
# How it was run: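 Genetically defined yeast (DNA repair-deficient) exposed to compounds; growth inhibition determined relative to vehicle.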
# [16] = NCI Yeast Anticancer Drug Screen. Data for the rad18 strain (AID 177); details: S. cerevisiae rad18 mutant growth inhibition, active compounds read high
# How it was run: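 Vehicle-treated cultures served as the baseline for scoring compound-induced growth inhibition in DNA-repair-mutant yeast.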
# [17] = at 5.0 µM (retest, dose inferred, filed as 0.5)
# [18] = at 50.0 µM (retest, dose inferred, filed as 5.0)
compound,measurement,setting,value
Nc1nnc(N)n1-n1c(N)nnc1N,growth inhibition,[1]; at 1.2 µM,-2%
same,growth inhibition,[1]; at 3.7 µM,-2%
same,growth inhibition,[1]; at 11.0 µM,-1%
same,growth inhibition,[1]; at 33.0 µM,0%
same,growth inhibition,[1]; at 100.0 µM,10%
same,growth inhibition,[2]; at 1.2 µM,-1%
same,growth inhibition,[2]; at 3.7 µM,2%
same,growth inhibition,[2]; at 11.0 µM,-2%
same,growth inhibition,[2]; at 33.0 µM,-2%
same,growth inhibition,[2]; at 100.0 µM,2%
same,growth inhibition,[3]; at 1.2 µM,1%
same,growth inhibition,[3]; at 3.7 µM,0%
same,growth inhibition,[3]; at 11.0 µM,-5%
same,growth inhibition,[3]; at 33.0 µM,-14%
same,growth inhibition,[3]; at 100.0 µM,-16%
same,growth inhibition,[4]; at 1.2 µM,-3%
same,growth inhibition,[4]; at 3.7 µM,-4%
same,growth inhibition,[4]; at 11.0 µM,-4%
same,growth inhibition,[4]; at 33.0 µM,-2%
same,growth inhibition,[4]; at 100.0 µM,1%
same,growth inhibition,[5]; at 1.2 µM,-3%
same,growth inhibition,[5]; at 3.7 µM,-1%
same,growth inhibition,[5]; [17],-8%
same,growth inhibition,[5]; at 11.0 µM,-3%
same,growth inhibition,[5]; at 33.0 µM,1%
same,growth inhibition,[5]; [18],92% (active)
same,growth inhibition,[5]; at 50.0 µM,56.1%
same,growth inhibition,[5]; at 100.0 µM,9%
same,growth inhibition,[6]; at 1.2 µM,1%
same,growth inhibition,[6]; at 3.7 µM,3%
same,growth inhibition,[6]; [17],-22%
same,growth inhibition,[6]; at 11.0 µM,4%
same,growth inhibition,[6]; at 33.0 µM,4%
same,growth inhibition,[6]; [18],36%
same,growth inhibition,[6]; at 50.0 µM,11.8%
same,growth inhibition,[6]; at 100.0 µM,2%
same,growth inhibition,[7]; at 1.2 µM,-3%
same,growth inhibition,[7]; at 3.7 µM,-3%
same,growth inhibition,[7]; at 11.0 µM,-4%
same,growth inhibition,[7]; at 33.0 µM,-6%
same,growth inhibition,[7]; at 100.0 µM,0%
same,growth inhibition,[8]; [17],2%
same,growth inhibition,[8]; [18],89% (active)
same,growth inhibition,[8]; at 50.0 µM,27.9%
same,growth inhibition,[9]; at 1.2 µM,-3%
same,growth inhibition,[9]; at 3.7 µM,-14%
same,growth inhibition,[9]; at 11.0 µM,-8%
same,growth inhibition,[9]; at 33.0 µM,-6%
same,growth inhibition,[9]; at 100.0 µM,-4%
same,growth inhibition,[10]; [17],-2%
same,growth inhibition,[10]; [18],31%
same,growth inhibition,[10]; at 50.0 µM,-13.2%
same,growth inhibition,[11]; at 1.2 µM,-1%
same,growth inhibition,[11]; at 3.7 µM,-1%
same,growth inhibition,[11]; [17],-18%
same,growth inhibition,[11]; at 11.0 µM,2%
same,growth inhibition,[11]; at 33.0 µM,3%
same,growth inhibition,[11]; [18],57%
same,growth inhibition,[11]; at 50.0 µM,1.05%
same,growth inhibition,[11]; at 100.0 µM,0%
same,growth inhibition,[12]; at 1.2 µM,-1%
same,growth inhibition,[12]; at 3.7 µM,-1%
same,growth inhibition,[12]; at 11.0 µM,-5%
same,growth inhibition,[12]; at 33.0 µM,-2%
same,growth inhibition,[12]; at 100.0 µM,1%
same,growth inhibition,[13]; at 1.2 µM,0%
same,growth inhibition,[13]; at 3.7 µM,0%
same,growth inhibition,[13]; at 11.0 µM,0%
same,growth inhibition,[13]; at 33.0 µM,-1%
same,growth inhibition,[13]; at 100.0 µM,2%
same,growth inhibition,[14]; at 1.2 µM,0%
same,growth inhibition,[14]; at 3.7 µM,-1%
same,growth inhibition,[14]; at 11.0 µM,-1%
same,growth inhibition,[14]; at 33.0 µM,-1%
same,growth inhibition,[14]; at 100.0 µM,4%
same,growth inhibition,[15]; [17],49%
same,growth inhibition,[15]; [18],96% (active)
same,growth inhibition,[15]; at 50.0 µM,19.1%
same,growth inhibition,[16]; at 1.2 µM,0%
same,growth inhibition,[16]; at 3.7 µM,-4%
same,growth inhibition,[16]; at 11.0 µM,-5%
same,growth inhibition,[16]; at 33.0 µM,-4%
same,growth inhibition,[16]; at 100.0 µM,9%
O=C(O)CCCOc1cc(Cl)c(Cl)cc1Cl,growth inhibition,[1]; at 1.2 µM,-13%
same,growth inhibition,[1]; at 3.7 µM,-4%
same,growth inhibition,[1]; at 11.0 µM,1%
same,growth inhibition,[1]; at 33.0 µM,45%
same,growth inhibition,[1]; at 100.0 µM,75% (active)
same,growth inhibition,[2]; at 1.2 µM,-1%
same,growth inhibition,[2]; at 3.7 µM,-9%
same,growth inhibition,[2]; at 11.0 µM,2%
same,growth inhibition,[2]; at 33.0 µM,22%
same,growth inhibition,[2]; at 100.0 µM,71% (active)
same,growth inhibition,[3]; at 1.2 µM,-10%
same,growth inhibition,[3]; at 3.7 µM,-6%
same,growth inhibition,[3]; at 11.0 µM,13%
same,growth inhibition,[3]; at 33.0 µM,43%
same,growth inhibition,[3]; at 100.0 µM,70% (active)
same,growth inhibition,[4]; at 1.2 µM,-17%
same,growth inhibition,[4]; at 3.7 µM,-32%
same,growth inhibition,[4]; at 11.0 µM,-13%
same,growth inhibition,[4]; at 33.0 µM,35%
same,growth inhibition,[4]; at 100.0 µM,80% (active)
same,growth inhibition,[5]; at 1.2 µM,-10%
same,growth inhibition,[5]; at 3.7 µM,-17%
same,growth inhibition,[5]; [17],40%
same,growth inhibition,[5]; at 11.0 µM,-5%
same,growth inhibition,[5]; at 33.0 µM,42%
same,growth inhibition,[5]; [18],98% (active)
same,growth inhibition,[5]; at 50.0 µM,82% (active)
same,growth inhibition,[5]; at 100.0 µM,78% (active)
same,growth inhibition,[6]; at 1.2 µM,-24%
same,growth inhibition,[6]; at 3.7 µM,-13%
same,growth inhibition,[6]; [17],52%
same,growth inhibition,[6]; at 11.0 µM,4%
same,growth inhibition,[6]; at 33.0 µM,34%
same,growth inhibition,[6]; [18],98% (active)
same,growth inhibition,[6]; at 50.0 µM,74.8% (active)
same,growth inhibition,[6]; at 100.0 µM,90% (active)
same,growth inhibition,[7]; at 1.2 µM,-13%
same,growth inhibition,[7]; at 3.7 µM,-4%
same,growth inhibition,[7]; at 11.0 µM,-4%
same,growth inhibition,[7]; at 33.0 µM,17%
same,growth inhibition,[7]; at 100.0 µM,81% (active)
same,growth inhibition,[8]; [17],-17%
same,growth inhibition,[8]; [18],18%
same,growth inhibition,[8]; at 50.0 µM,77.2% (active)
same,growth inhibition,[9]; at 1.2 µM,0%
same,growth inhibition,[9]; at 3.7 µM,-15%
same,growth inhibition,[9]; at 11.0 µM,-11%
same,growth inhibition,[9]; at 33.0 µM,4%
same,growth inhibition,[9]; at 100.0 µM,60%
same,growth inhibition,[10]; [17],10%
same,growth inhibition,[10]; [18],47%
same,growth inhibition,[10]; at 50.0 µM,75.5% (active)
same,growth inhibition,[11]; at 1.2 µM,-6%
same,growth inhibition,[11]; at 3.7 µM,-3%
same,growth inhibition,[11]; [17],28%
same,growth inhibition,[11]; at 11.0 µM,-2%
same,growth inhibition,[11]; at 33.0 µM,43%
same,growth inhibition,[11]; [18],52%
same,growth inhibition,[11]; at 50.0 µM,83.4% (active)
same,growth inhibition,[11]; at 100.0 µM,78% (active)
same,growth inhibition,[12]; at 1.2 µM,-6%
same,growth inhibition,[12]; at 3.7 µM,-11%
same,growth inhibition,[12]; at 11.0 µM,-4%
same,growth inhibition,[12]; at 33.0 µM,30%
same,growth inhibition,[12]; at 100.0 µM,80% (active)
same,growth inhibition,[13]; at 1.2 µM,-20%
same,growth inhibition,[13]; at 3.7 µM,-27%
same,growth inhibition,[13]; at 11.0 µM,2%
same,growth inhibition,[13]; at 33.0 µM,40%
same,growth inhibition,[13]; at 100.0 µM,80% (active)
same,growth inhibition,[14]; at 1.2 µM,-13%
same,growth inhibition,[14]; at 3.7 µM,-18%
same,growth inhibition,[14]; at 11.0 µM,2%
same,growth inhibition,[14]; at 33.0 µM,43%
same,growth inhibition,[14]; at 100.0 µM,76% (active)
same,growth inhibition,[15]; [17],42%
same,growth inhibition,[15]; [18],99% (active)
same,growth inhibition,[15]; at 50.0 µM,78.7% (active)
same,growth inhibition,[16]; at 1.2 µM,-33%
same,growth inhibition,[16]; at 3.7 µM,-21%
same,growth inhibition,[16]; at 11.0 µM,-7%
same,growth inhibition,[16]; at 33.0 µM,41%
same,growth inhibition,[16]; at 100.0 µM,77% (active)

# — PubChem BioAssay (NCI)
